Compound activity (PubChem)
ROMK primary = modulators of human ROMK potassium channel; Tet-inducible ROMK, thallium flux fluorescence; actives lie on both sides; B-score at 10 µM; 2% of 130,000 active; AID 1918;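 active = signal ratio slope over the read window, or its plate-corrected B-score, at least 3 SD from the plate mean, either direction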;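 also: B-score of the F/F0 ratio slope over 7 to 12 s after thallium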
Target sequence (P48048 whole entry, looked up): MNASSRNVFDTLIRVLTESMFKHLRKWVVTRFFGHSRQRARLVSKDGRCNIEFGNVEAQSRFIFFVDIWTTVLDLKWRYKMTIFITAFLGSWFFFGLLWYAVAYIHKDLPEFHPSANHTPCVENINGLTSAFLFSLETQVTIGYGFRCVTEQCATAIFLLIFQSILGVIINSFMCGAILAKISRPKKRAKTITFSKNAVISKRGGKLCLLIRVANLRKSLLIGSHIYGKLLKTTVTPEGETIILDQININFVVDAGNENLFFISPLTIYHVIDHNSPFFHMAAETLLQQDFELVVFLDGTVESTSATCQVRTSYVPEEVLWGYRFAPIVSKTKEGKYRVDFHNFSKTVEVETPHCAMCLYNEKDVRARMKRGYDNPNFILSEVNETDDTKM
PERK inhibitor = inhibitors of human PERK kinase. 0.17% of 220,000 active. AID 1416. inhibition, % at 5.6 µM. CHO PERK-DD fusion, SEAP luminescence translation reporter. Q9NZJ5;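 active = inhibition above the mean inhibition of all tested compounds plus 3 SD, set separately per screening campaign, cut at about 2.9% in these data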;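 also: PERK kinase domain activated by AP20187 dimerizer at 100 nM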
Arbovirus anti = antivirals against arbovirus infection; arbovirus infection cell-based antiviral screen; inhibition, % at 10 µM; 0.37% of 200,000 active; AID 1251; in the data active = inhibition above about 30%
WT yeast gro inh = growth inhibition of WT yeast, mitochondrial fusion screen; 2.1% of 190,000 active; mitochondrial fusion phenotypic screen, WT strain; inhibition, % at 10 µM; in the data active = inhibition above about 58%; tested in S. cerevisiae
ROMK hit retest = confirmation of human ROMK potassium channel modulators; shares compounds with ROMK primary; ROMK thallium flux, fluorescence ratio; active compounds read low; normalized thallium flux (F/F0 slope) at 10 µM; 54% of 3,000 active;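 active = Flux at 10 µM at least 3 SD below or above vehicle control mean in one or both replicates; inconclusive = no clear call, values can overlap the other calls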
Large screens that a line does not name were inactive (follow-up assays come after a bar, where shown). Most compounds without a hit are left out; they make up all but 3.3% or so of the library.

CCOc1ccc(C(=O)Nc2sc3c(c2C(=O)OC)CC(C)(C)NC3(C)C)cc1	none (no result: ROMK primary)
Cc1ccccc1CN(c1ccc(C(=O)Nc2ccccc2C(=O)NCc2ccco2)cc1)S(C)(=O)=O	none
O=C(CCCN1C(=O)C2CCCCN2C1=O)N1CCN(c2ccc([N+](=O)[O-])cc2)CC1 (stereo not drawn)	none
CC1(C)Cc2c(c(-c3ccco3)[nH]c(=O)c2C#N)CS1	ROMK primary -3.7 | ROMK hit retest inactive
CCn1c(SCc2nc(-c3cccs3)no2)nnc1-c1c[nH]c2ccccc12	none (no result: ROMK primary) | ROMK hit retest 0.057
COc1cc(OC)c(OC)cc1CN(C)C(c1ccccc1)c1nnnn1-c1ccccc1C (stereo not drawn)	none (no result: ROMK primary)
CC1=CC(C)(C)N(S(=O)(=O)c2ccc(C)cc2)c2ccccc21	ROMK primary 3.21 | ROMK hit retest inactive
COc1ccc(/C=N/NC(=O)c2cccnc2)cc1COc1ccc([N+](=O)[O-])cc1	ROMK primary 4.7 (no result: Arbovirus anti, WT yeast gro inh) | ROMK hit retest inactive
COc1cc(CC(=O)Nc2ccc3nc(C)sc3c2)cc(OC)c1OC	none (no result: ROMK primary)
CCN(CC)S(=O)(=O)c1ccc(N2CCOCC2)c(NC(=O)C23CC4CC(CC(Cl)(C4)C2)C3)c1	ROMK primary -3.5 | ROMK hit retest 0.061
COc1ccccc1N(C)S(=O)(=O)c1ccc(C(=O)OCC(=O)NCc2ccco2)cc1	none
COc1ccc(S(=O)NC2CCCCC2)c(OC)c1C (stereo not drawn)	none (no result: ROMK primary) | ROMK hit retest inactive
Cc1[nH]n(-c2ccccc2)c(=O)c1C(C[N+](=O)[O-])c1ccc(Cl)cc1 (stereo not drawn)	ROMK primary -3 | ROMK hit retest 0.061
O=C(COC(=O)c1ccc(Cl)nc1)c1ccc2c(c1)OCCO2	ROMK primary -2.2 | ROMK hit retest inactive
COc1ccc(OCC(O)Cn2c(=N)n(Cc3ccccc3)c3ccccc32)cc1 (stereo not drawn)	ROMK primary -7 | ROMK hit retest 0.048
Cc1ccc(NC(=O)C(=O)NCCN2CCN(S(C)(=O)=O)CC2)cc1	none
N#C/C(=C\c1ccccc1)C(=O)NC(=O)Oc1ccccc1	none
Cc1cc(C)cc(NC(=O)Cn2c(-c3ccccc3Cl)nc3ccccc32)c1	none (no result: ROMK primary)
CCN(c1ccccc1)c1ncnc2c1cnn2-c1ccccc1	none (no result: ROMK primary) | ROMK hit retest 0.055
CC/C(=N/Nc1cccc(C)c1)c1cnnc(SC)n1	ROMK primary -4.1 | ROMK hit retest inconclusive
COc1cc(C2C(C#N)=C(N)OC3=C2C(=O)CC(C)(C)C3)ccc1OCCN1CCOCC1 (stereo not drawn)	none (no result: ROMK primary, Arbovirus anti, WT yeast gro inh)
CCOC(=O)/C(=C/Nc1ccc(F)c(F)c1)[N+](=O)[O-]	none (no result: ROMK primary, Arbovirus anti, WT yeast gro inh)
O=S(=O)(Cc1ccccc1)Nc1ccc(S(=O)(=O)NCC2CCCO2)cc1 (stereo not drawn)	none (no result: ROMK primary) | ROMK hit retest inactive
CC1CCc2cc(F)ccc2N1C(=O)CCl (stereo not drawn)	ROMK primary -4.3 | ROMK hit retest 0.048
CC(C)CNC(=S)NC1CC2CCC(C1)N2Cc1ccccc1 (stereo not drawn)	none (no result: ROMK primary)
O=C(CCn1c2c(c3ccccc31)CCCC2)NNC(=O)c1ccccc1C(=O)O	none (no result: ROMK primary, Arbovirus anti, WT yeast gro inh) | ROMK hit retest inactive
O/N=C/c1ccc(OCc2ccccc2)c(Br)c1	none (no result: ROMK primary)
O=S(=O)(NCCc1ccncc1)c1ccc(S(=O)(=O)N2CCCCCC2)cc1	none (no result: ROMK primary)
c1ccc(CC2CCN(C3=Nc4cccc5cccc3c45)CC2)cc1	ROMK primary -4.4 | ROMK hit retest 0.062
CC1CCCCN1c1nnc(NC(=O)Cn2c(=O)oc3ccccc32)s1 (stereo not drawn)	none (no result: ROMK primary)
O=C(CCn1c2c(c3ccccc31)CCCC2)NNC(=O)c1ccccc1[N+](=O)[O-]	none (no result: ROMK primary)
Cc1ccc2nc(-c3ccc(NS(C)(=O)=O)cc3)cc(-c3ccccc3)c2c1	none (no result: ROMK primary)
Cc1cc(Sc2ncnc(N)c2[N+](=O)[O-])ncn1	ROMK primary -0.97 | ROMK hit retest inactive
COCCn1c(SCC(=O)Nc2cc(C)on2)nnc1-c1ccco1	none
CC(C)CNC(=S)NC1CC2CCCC(C1)N2C1CCCCC1 (stereo not drawn)	none | ROMK hit retest 0.054
O=S1(=O)CCC(NC(=S)SCCOc2ccccc2)C1 (stereo not drawn)	ROMK primary -5 | ROMK hit retest 0.068
COC(=O)CCC(=O)NNC(=O)CCC(=O)Nc1cccc(Cl)c1C	none
COc1ccc(-c2[nH]ncc2CNCCn2cccn2)c(F)c1	none
Cc1ccc(NNc2c(C)nc3ccccc3nc2=O)cc1	ROMK primary 2.72 | ROMK hit retest 0.105
COc1ccc(/C=N/NC(=O)c2cccc(OC(F)(F)C(F)F)c2)cc1O	ROMK primary 1.8 | ROMK hit retest inactive
C=CCOC(=O)C1C(=O)CC(C)(O)C(C(=O)OCC=C)C1c1ccc(OC)cc1 (stereo not drawn)	ROMK primary 1.2 | ROMK hit retest inactive
COCCOC(=O)/C(=C\c1cc(C(C)(C)C)c(O)c(C(C)(C)C)c1)C(C)=O	none (no result: ROMK primary, Arbovirus anti, WT yeast gro inh) | ROMK hit retest 0.061
COc1cc2c(cc1OC)CN(CCC(=O)c1ccc(Br)cc1)CC2	ROMK primary -4 | ROMK hit retest inconclusive
COc1ccccc1C/C(N)=N/OC(=O)c1ccc2c(c1)OCO2	ROMK primary -3.1 | ROMK hit retest inactive
CCC(C)NC(=O)c1ccccc1NC(=O)CN(c1ccc(OC)cc1)S(C)(=O)=O (stereo not drawn)	none
CCN1/C(=C/c2cc[n+](CCCS(=O)(=O)[O-])c3ccccc23)Sc2ccccc21	none
Cc1ccccc1CSCCNC(=O)c1ccccc1	none
Cc1cccc(-c2nnc(SCC(=O)C(C)(C)C)n2C)c1	none (no result: ROMK primary, Arbovirus anti, WT yeast gro inh)
CCCCOc1ccc(CC(=O)NO)cc1	none (no result: ROMK primary) | ROMK hit retest inactive
CCOc1ccc(NC(=S)Nc2ccc(OCc3ccccc3)cc2)cc1	none
N#C/C(=C\c1ccc(OCc2cccc(C(=O)O)c2)cc1)C(=O)NCc1ccco1	none (no result: ROMK primary, Arbovirus anti, WT yeast gro inh) | ROMK hit retest 0.039
NS(=O)(=O)c1ccc(CCNC(=O)c2cc(-c3ccccn3)nc3ccc(Br)cc23)cc1	none
CCc1cc2c(Sc3nc4ccccc4s3)ncnc2s1	none (no result: ROMK primary)
c1ccc(-c2nc(N3CCCCCC3)c3ccccc3n2)nc1	ROMK primary -2.7 | ROMK hit retest 0.059
Cc1ccc2cc(CN(Cc3nnnn3C3CCCCC3)CC3CCCO3)c(=O)[nH]c2c1 (stereo not drawn)	none (no result: ROMK primary)
CCCCC(CC)CNC(=O)CCS(=O)(=O)c1cccc2nonc12 (stereo not drawn)	none (no result: ROMK primary) | ROMK hit retest inconclusive
O=C1C(=O)N(CCN2CCCCC2)c2ccccc21	none
CC1(C)Cc2c(C#N)c(N3CCN(C(=O)c4ccco4)CC3)nc(-c3ccco3)c2CS1	none
O=C(CSc1ccc(Cl)cc1)NCc1ccncc1	none
Cc1cc(C)nc(NC(=O)/C=C/c2ccccc2Cl)n1	none (no result: ROMK primary)
O=S(=O)(c1ccc(Cl)cc1)N1CCC2(CC1)CO2	none
N=c1n(Cc2ccc(Cl)cc2)c2ccccc2n1CC(O)COc1ccccc1 (stereo not drawn)	ROMK primary -4.2 | ROMK hit retest 0.054
C[C@H](NC(=O)c1ccccc1)C(=O)Nc1nc(-c2ccccn2)cs1	none
CCC1=NN2C(=N)/C(=C\c3cccn3-c3ccc(Br)cc3)C(=O)N=C2S1	none
